Source: PubChem BioAssay
Hits are enriched below; roughly 19% of the tested compounds scored in any of these assays.
IL1B secr inh – inflammasome signaling inhibition, IL-1 beta readout. THP-1 LPS/ATP IL-1B secretion, AlphaLISA, 16 h; active compounds read low. activity change, % at 57.5 µM. hit rate 4.7% among 360,000. AID 743279; in the data active means activity change below about -50%; inconclusive means mostly about -30% to -49%
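THP-1 cells pretreated 1 hr with compounds (up to 57.5 uM final), then stimulated with LPS (250 ng/mL final) plus ATP (1.25 mM final); secreted IL-1B measured by AlphaLISA after 16 hr, decreased signal indicating inhibition.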
DT40 TDP1 no CPT – qHTS for Inhibitors of human tyrosyl-DNA phosphodiesterase 1 (TDP1): qHTS in cells in absence of CPT | DT40 Tdp1-/- hTDP1 cells, no CPT, ATP luminescence, 48 h | Potency, µM (titrated, usually from 46.2 µM), for inactives: at the top dose activity change, negative = growth inhibition, hits mostly inhibitors | hit rate 15% among 420,000 | AID 686978, 2013; further: potency means the concentration at half of the fitted maximal effect; nearly all actives have a fitted effect of over 55% in size
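Stably hTDP1-transfected Tdp1-null chicken DT40 cells were treated with library compounds minus camptothecin and grown for at least 48 hr at 37 °C, after which cellular ATP was quantified by luminescence.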
DT40 TDP1 CPT – growth inhibition of DT40 Tdp1-/-;hTDP1 cells with camptothecin (screen for TDP1 inhibitors) | chicken DT40 Tdp1-/-;hTDP1 cells + 20 nM CPT, ATP luminescence, 48 h | Potency, µM (doses to about 46.2 µM), without a hit: at the top dose activity change, negative = growth inhibition, actives largely listed as inhibitors | hit rate 12% among 420,000 | AID 686979; further: potency means the concentration at half of the fitted maximal effect; nearly all actives have a fitted effect of over 55% in size
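Chicken DT40 Tdp1-/- cells stably complemented with human TDP1 were seeded at 400 cells/well in medium containing 20 nM camptothecin, exposed to pin-transferred compounds, and grown at 37 °C for at least 48 hr. Viability was read as ATP luminescence.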
HT1080NT lethal – kills 2HG-producing HT-1080-NT fibrosarcoma cells; hit rate 1.6% among 360,000; HT-1080-NT fibrosarcoma viability, CellTiter-Glo ATP luminescence, 48 h; AID 686970; Potency, µM (highest dose often 46.1 µM), inactives show top-dose activity, negative = less viability, hits mostly cytotoxic;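 further: NT is the 2HG producing partner of a matched IDH1 knockdown line; potency means the concentration at half of the fitted maximal effect; 0% = DMSO-treated cells and -100% = media-only wells without cells; nearly all actives have a fitted effect of over 55% in size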
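Viability by CellTiter-Glo luminescence after 48 h compound exposure at 37C of HT-1080-NT cells (750/well, RPMI, 5% FBS). % activity scaled between DMSO wells and medium-only wells, then curve-fitted and categorized by curve class.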
HT1080 IDH1KD tx – kills HT-1080 cells with IDH1 knockdown; AID 686971; Potency, µM (top dose mostly 46.1 µM), without a hit: at the highest dose activity, negative = toxicity, hits mostly cytotoxic; hit rate 2% among 360,000; HT-1080 IDH1 knockdown viability, ATP luminescence, 48 h;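 further: potency means the concentration at half of the fitted maximal effect; 0% = DMSO wells and -100% = cell-free medium wells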
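HT-1080-IDH1KD cells (IDH1 knocked down), 750/well in RPMI with 5% FBS, treated with compound 48 h at 37 degrees C. Viability by CellTiter-Glo luminescence, normalised to DMSO and no-cell wells; concentration-response curves classed.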
* marks the source's active call; other numbers are inactive results; ? = inconclusive; . = no result given; [ ] = another dose, or the depositor's remark. Unless noted, the call rests on the fitted dose curve; in most records, active means well fitted curve in the direction sought with a large enough effect; inconclusive means small, poorly fitted or top-dose-only effect, or another doubt; inactive means no such curve, though single readings can be large; an effect the other way counts as inactive or inconclusive. Unless noted, on the % scale 0 is the no-effect control and ±100 the full control effect.

SMILES | IL1B secr inh | DT40 TDP1 no CPT | DT40 TDP1 CPT | HT1080NT lethal | HT1080 IDH1KD tx
COc1ccc(C(=O)COc2cccc(NC(=O)c3ccco3)c2)cc1 | 2 | 18µM* | ? | 8% | 14%
CC(C)(CC(=O)c1ccccc1)CC(=O)c1ccccc1 | 0 | ? | -22% | 7% | 8%
CN(C)S(=O)(=O)c1cccc(C(=O)Nc2ccc3c(c2)CCC3)c1 | -21 | 18µM* | 16µM* | -28% | -4%
COc1ccccc1NS(=O)(=O)c1ccc2c(c1)CCN2C(=O)CCC(=O)O | 19 | 18% | -14% | 1% | 6%
O=c1oc2ccccc2cc1-c1csc(NN=C2CCCCC2)n1 | -12 | 18µM* | ? | ? | -18%
CCN(C(=O)c1cccc(NC(=O)c2ccccc2)c1)C1CCCCC1 | -29 | ? | 15µM* | 0% | -1%
Cc1cc(C)c(C)c(C(=O)c2ccccc2C(=O)O)c1C | 34 | 3.3µM* | 3.7µM* | 1% | -2%
c1cncc(C2OCC3(CO2)COC(c2cccnc2)OC3)c1 (stereo unspecified) | 2 | 0% | -9% | 15% | 3%
Cc1ccc(C(=O)Nc2nnc([C@H]3C[C@H](O)[C@@H](CO)O3)s2)cc1 | 38 | -9% | -2% | 2% | 21%
CC1CN(S(=O)(=O)c2cccc(C(=O)OCC(=O)N3CCCCCC3)c2)CC(C)O1 (stereo unspecified) | -13 | -21% | 0% | 0% | -3%
COc1ccc(C(=O)NCCC2=CCCCC2)cc1S(=O)(=O)N1CCOCC1 | 23 | -2% | 0% | 2% | 6%
COC(=O)c1c(C)oc2ccc(N(C(=O)c3ccncc3)S(=O)(=O)c3ccc(Br)cc3)cc12 | . | 3.7µM* | 8.2µM* | . | .
Cc1[nH]c2ccccc2c1NC(=O)CN1CCN(c2cccc(C(F)(F)F)c2)CC1 | 8 | ? | ? | 18µM* | ?
O=C(Nc1nc(COc2ccccc2)cs1)C12CC3CC(CC(C3)C1)C2 | -28 | ? | 22µM* | 6.3µM* | ?
CCc1nnc(NS(=O)(=O)c2ccc(NC(=O)c3ccc([N+](=O)[O-])s3)cc2)s1 | -6 | -5% | -7% | ? | -15%
O=C(CCNC(=O)C1CCN(S(=O)(=O)c2ccc(F)cc2)CC1)NCc1ccccc1 | -6 | 10% | -2% | 0% | 9%
Cc1c(C)c2c(OCC(=O)NCc3ccncc3)cc3c(c2oc1=O)CCC(C)(C)O3 | -4 | ? | ? | 1% | -7%
COC(=O)C1(CC2CC(c3ccccc3)=NO2)CCN(C(=O)OC(C)(C)C)CC1 (stereo unspecified) | -9 | 21µM* | ? | -5% | -2%
N#CC1=C(N)Oc2cc3ccccc3cc2C1c1cccnc1 (stereo unspecified) | -12 | 7.3µM* | 8.2µM* | 6.5µM* | 5.8µM*
CCOC(=O)C1CCN(Cc2nc3ccccc3c(=O)n2-c2ccc(OCC)cc2)CC1 | -19 | ? | ? | 1%[9.24 µM] | 11%
CCC(C(=O)NCc1cccc(Br)c1)n1nc(C)c2c(C)n(-c3ccccc3)nc2c1=O (stereo unspecified) | . | ? | 23µM* | . | .
Cc1cccc(N2CCN(C(=O)c3ccc4c(c3)OCCO4)CC2C)c1 (stereo unspecified) | 15 | -2% | 30% | 15% | 13%
CN(C)c1ccc(/C=C/c2nc3ccccc3o2)cc1 | . | ? | 9% | . | .
CCCc1nc2ccccc2c(C(=O)OCC(=O)Nc2ccc(S(=O)(=O)N3CCOCC3)cc2)c1CC | -67* | 16µM* | 16µM* | ? | 10µM*
CCOC(=O)c1cc(-c2ccc(OC)cc2)n(CCC(=O)NCc2ccc(OC)cc2)c1C | . | 18µM* | ? | . | .
O=C(CSc1ccc(Br)cc1)N1CCN(S(=O)(=O)c2ccccc2)CC1 | -9 | -27% | 2% | -1% | -7%
COc1ccc(CC(=O)OCC(=O)c2ccc(F)cc2)cc1 | 23 | 13% | -10% | 2% | 3%
